# From publication PMC5540273 (PLoS ONE, 2017)
# Columns and labels:
# Settings in all cases: concentration: 1 μM,replicates: in singlicate; n = 1
# PLK2 = tested on: PLK2
# PLK3 = tested on: PLK3
# PLK4 = tested on: PLK4
# PRKCD = tested on: PRKCD
# PRKCE = tested on: PRKCE
# PRKCH = tested on: PRKCH
# PRKCI = tested on: PRKCI
# PRKCQ = tested on: PRKCQ
# PRKD1 = tested on: PRKD1
# PRKD2 = tested on: PRKD2
# 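Note: KINOMEscan kinase panel screen.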
SMILES,%Inh (PLK2) [%],%Inh (PLK3) [%],%Inh (PLK4) [%],%Inh (PRKCD) [%],%Inh (PRKCE) [%],%Inh (PRKCH) [%],%Inh (PRKCI) [%],%Inh (PRKCQ) [%],%Inh (PRKD1) [%],%Inh (PRKD2) [%]
COc1cccc(C2=C(Nc3cccc(Cl)c3)C(=O)NC2=O)c1 [SB-341556],0,0,8,26,19,0,0,17,0,0
COC(=O)c1cccc(NC(=O)NC2CCN(c3ccnc(Nc4cc(OC)c(OC)c(OC)c4)n3)C2)c1 (stereo not shown) [GSK1379767],0,0,38,0,18,7,19,0,0,5
Cn1ccc2ncnc(Oc3ccc(NC(=O)Nc4cccc(C(F)(F)F)c4)c(Cl)c3)c21,2,22,9,0,0,0,8,7,0,15
CC(C)S(=O)(=O)N1CCN(Cc2ccc3c(c2)nc(NC(=O)c2ccsc2)n3C[C@H](O)c2ccccc2)CC1 [GW635815],0,0,5,11,15,13,18,12,0,0
O=C(Nc1cccc(Oc2ccc3nccn3n2)c1)Nc1cccc(C(F)(F)F)c1,0,0,0,10,0,0,11,9,2,24
CN1CCN(CCNc2nc3cc(Oc4ccc(NC(=O)Nc5cc(C(F)(F)F)ccc5F)cc4)ccc3[nH]2)CC1.Cl.Cl [GW768504],0,0,8,9,0,0,0,0,0,14
COC(=O)c1cccc(NC(=O)NC2CCN(c3ccnc(NCc4ccc(F)cc4)n3)CC2)c1 [GSK1379860],0,0,0,0,0,32,28,26,12,2
CN(c1cccc(CNc2nc(Nc3ccc4c(c3)CC(=O)N4)ncc2C(F)(F)F)c1)S(C)(=O)=O,70,69,89,27,16,0,22,38,27,39
Cc1ccn2nc(-c3ccc(F)cc3)c(-c3ccncc3)c2c1.Cl [GW457859],0,0,2,0,14,8,18,8,17,20
O=C(Nc1n[nH]c2cc(-c3ccco3)ccc12)C1CC1 [SB-737447],6,8,20,4,0,8,29,5,0,0
Cl.Nc1n[nH]c2cc(-c3ccccn3)ccc12 [GSK2189892],0,0,0,0,0,13,8,7,0,10
CN(c1ccc2c(c1)nc(NCc1ccc(F)cc1)n2C)c1ccnc(Nc2ccc(CS(C)(=O)=O)cc2)n1.Cl [GW813244],3,21,73,11,100,0,18,0,0,24
O=C(NCC1CC1)c1ccc(-c2cc(C(=O)NC3CC3)ccc2F)cc1 [GW810445],0,0,0,0,27,0,0,0,0,0
Cc1nnc(-c2ccc3occ(-c4ccc(S(C)=O)cc4)c3n2)o1 (stereo not shown),0,0,0,0,0,4,0,0,22,0
CCOC(=O)N1CCC(n2cnc(-c3ccc(F)cc3)c2-c2ccnc(N)n2)CC1 [SB-219952],2,0,25,0,4,0,8,1,32,5
Cc1cccc(-c2nc(Nc3ccncc3)c3sccc3n2)n1 [GW869641],20,13,23,20,40,21,32,0,99.3,–
NC(=O)Nc1sc(-c2ccc(F)cc2)cc1C(N)=O [GW789449],20,1,26,20,17,0,25,35,0,0
